Active and inactive are the calls of the source. The calls were made as follows: active = hit-call score of the fitted dose curve at least 0.9, where 1 is the maximum; inactive = score below 0.9.
Key:
[1] = ATG_CRE_CIS: Attagene CIS-FACTORIAL HepG2 Assay for human cAMP Responsive Element (CRE) binding protein 3 (AID 2282926); details: HepG2 CRE cis-reporter, Attagene multiplexed mRNA; actives raise or lower the signal
How it was run: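 Endogenous CRE-binding activity in HepG2 is reported through a cis-regulated transfected reporter. Following a day of exposure, mRNA levels are determined by reverse transcription PCR and fluorescent fragment analysis; fits run in both directions versus DMSO.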

[2] = biological target: CCAAT/enhancer-binding protein beta (Homo sapiens) (UniProt P17676); experiment: ATG_C_EBP_CIS: Attagene CIS-FACTORIAL HepG2 Assay for human CCAAT/Enhancer Binding Protein (C/EBP) beta (AID 2282927); details: HepG2 Attagene cis-factorial transcription factor reporter; actives raise or lower the signal
Chain of CCAAT/enhancer-binding protein beta (Homo sapiens) (P17676 whole entry, looked up): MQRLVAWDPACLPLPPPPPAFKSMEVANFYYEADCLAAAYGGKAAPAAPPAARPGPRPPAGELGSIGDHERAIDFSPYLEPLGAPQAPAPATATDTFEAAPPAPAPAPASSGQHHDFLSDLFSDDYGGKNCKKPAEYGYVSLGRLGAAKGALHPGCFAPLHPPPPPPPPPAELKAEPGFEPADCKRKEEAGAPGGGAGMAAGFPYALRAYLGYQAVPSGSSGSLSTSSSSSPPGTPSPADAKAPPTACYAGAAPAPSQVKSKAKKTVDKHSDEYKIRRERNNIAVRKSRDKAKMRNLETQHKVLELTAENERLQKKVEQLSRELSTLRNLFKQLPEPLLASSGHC
How it was run: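 Transiently transfected HepG2 (MRTU library, endogenous TF-driven promoters); 24 h dosing; total RNA → oligo(dT) RT → PCR → 6-FAM primer extension → HpaI digest → CE; fit bidirectionally vs DMSO.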

[3] = ATG_CMV_CIS: Attagene CIS-FACTORIAL HepG2 Assay for human CMV (Internal Marker) (AID 2282928); details: HepG2 CMV promoter reporter, transcription factor profiling; actives raise or lower the signal;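 also: endpoint acts as a background internal control marker rather than a target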
How it was run: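 Endogenous transcription factor activity read in HepG2 via transfected cis-promoter reporter units. After 24 h dosing, reporter mRNA measured by RT-PCR/capillary electrophoresis; gain or loss of signal fit relative to DMSO.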

[4] = ATG_DR4_LXR_CIS: Attagene CIS-FACTORIAL HepG2 Assay for human Liver X Receptor (LXR), DR4 submotif (AID 2282929); details: HepG2 Attagene DR4 cis-reporter, mRNA transcription; actives raise or lower the signal
How it was run: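 Fluorescence intensity of labelled reporter cDNA fragments, separated by capillary electrophoresis, gives the signal. HepG2 cells bearing cis-regulated reporter constructs were treated 24 h; activity fitted bidirectionally relative to DMSO negative control.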

[5] = biological target: Aryl hydrocarbon receptor (Homo sapiens) (UniProt P35869); experiment: ATG_Ahr_CIS: Attagene CIS-FACTORIAL HepG2 Assay for human Aryl Hydrocarbon Receptor (Ahr) (AID 2282930); details: HepG2 AhR cis-factorial reporter transcription; actives raise or lower the signal
Chain of Aryl hydrocarbon receptor (Homo sapiens) (P35869 whole entry, looked up): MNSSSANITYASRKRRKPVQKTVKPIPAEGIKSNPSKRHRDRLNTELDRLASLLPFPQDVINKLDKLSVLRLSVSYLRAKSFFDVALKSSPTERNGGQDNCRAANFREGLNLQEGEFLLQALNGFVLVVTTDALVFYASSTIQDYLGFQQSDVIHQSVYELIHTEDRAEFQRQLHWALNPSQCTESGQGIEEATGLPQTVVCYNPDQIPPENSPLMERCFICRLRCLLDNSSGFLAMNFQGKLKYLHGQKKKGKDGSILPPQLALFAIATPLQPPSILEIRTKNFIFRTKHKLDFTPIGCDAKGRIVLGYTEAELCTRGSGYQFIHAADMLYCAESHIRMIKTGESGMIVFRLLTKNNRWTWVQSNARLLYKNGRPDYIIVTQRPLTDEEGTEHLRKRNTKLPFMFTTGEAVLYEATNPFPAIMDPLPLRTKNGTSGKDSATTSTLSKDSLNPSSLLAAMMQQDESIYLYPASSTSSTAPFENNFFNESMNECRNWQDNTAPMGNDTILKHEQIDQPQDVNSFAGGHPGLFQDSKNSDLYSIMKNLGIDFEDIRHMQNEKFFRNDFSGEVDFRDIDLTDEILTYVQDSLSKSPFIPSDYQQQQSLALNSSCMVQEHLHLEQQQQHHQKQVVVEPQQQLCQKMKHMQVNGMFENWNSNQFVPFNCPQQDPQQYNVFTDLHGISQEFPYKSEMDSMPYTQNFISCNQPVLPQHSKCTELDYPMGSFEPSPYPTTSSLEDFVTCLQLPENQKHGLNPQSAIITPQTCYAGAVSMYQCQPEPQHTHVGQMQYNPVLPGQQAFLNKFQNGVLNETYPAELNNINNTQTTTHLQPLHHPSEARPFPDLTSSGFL
How it was run: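 Read-out: reporter mRNA quantified by RT-PCR with fluorescent primer extension and capillary electrophoresis. Human HepG2 liver cells carried transfected cis-promoter reporter units and were exposed to chemical for 24 h; gain or loss fitted relative to DMSO.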

[6] = ATG_AP_1_CIS: Attagene CIS-FACTORIAL HepG2 Assay for human Activator Protein 1 (AP-1) (AID 2282931); details: HepG2 Attagene cis-factorial AP-1 reporter mRNA; actives raise or lower the signal
How it was run: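 Multiplexed HepG2 reporter assay, 24 h dosing. mRNA induction detected by RT-PCR plus capillary electrophoresis. Activity fitted in both directions against DMSO.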

[7] = ATG_BRE_CIS: Attagene CIS-FACTORIAL HepG2 Assay for human Bone Morphogenetic Protein (BMP) Response Element (BRE) (AID 2282933); details: HepG2 BMP response element reporter, Attagene transcription factor profiling; actives raise or lower the signal
How it was run: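 Endogenous transcription factor activity read in transiently transfected HepG2 cells after 24 h chemical exposure. Bidirectional curve fitting against DMSO; readout is reporter transcript level by RT-PCR with capillary electrophoresis of labelled products.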

[8] = biological target: Retinoic acid receptor alpha (Homo sapiens) (UniProt P10276); experiment: ATG_DR5_RAR_CIS: Attagene CIS-FACTORIAL HepG2 Assay for human Retinoic Acid Receptor Alpha (RARE), DR5 submotif (AID 2282934); details: HepG2 Attagene cis-factorial RARE DR5 reporter, mRNA; actives raise or lower the signal;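 as to AC50: reporter responds to endogenous RAR alpha beta and gamma in HepG2 not RARA alone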
Chain of Retinoic acid receptor alpha (Homo sapiens) (P10276 whole entry, looked up): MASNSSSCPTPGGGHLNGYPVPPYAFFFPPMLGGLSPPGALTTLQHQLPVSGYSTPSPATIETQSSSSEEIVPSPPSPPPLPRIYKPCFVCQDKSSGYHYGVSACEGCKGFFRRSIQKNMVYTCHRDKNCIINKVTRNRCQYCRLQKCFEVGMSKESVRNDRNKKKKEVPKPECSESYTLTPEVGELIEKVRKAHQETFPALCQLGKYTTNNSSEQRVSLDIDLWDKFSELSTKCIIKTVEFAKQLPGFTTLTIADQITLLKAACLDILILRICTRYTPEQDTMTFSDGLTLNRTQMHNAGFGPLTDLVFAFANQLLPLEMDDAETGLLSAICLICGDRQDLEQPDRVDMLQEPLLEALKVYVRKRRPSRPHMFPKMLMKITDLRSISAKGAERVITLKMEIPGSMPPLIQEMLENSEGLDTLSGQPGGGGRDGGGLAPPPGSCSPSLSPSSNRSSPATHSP
How it was run: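 Read-out: DR5-driven reporter transcript measured by RT-PCR, 6-FAM primer extension, HpaI digest and capillary electrophoresis. Human HepG2 liver cells carry transiently transfected cis-element reporter constructs; dosing lasts 24 h. Gain or loss of signal fitted against DMSO baseline.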

[9] = biological target: Transcription factor E2F1 (Homo sapiens) (UniProt Q01094); experiment: ATG_E2F_CIS: Attagene CIS-FACTORIAL HepG2 Assay for human E2F Transcription Factor 1 (AID 2282935); details: HepG2 Attagene cis-reporter, E2F reporter RNA transcripts; actives raise or lower the signal
Chain of Transcription factor E2F1 (Homo sapiens) (Q01094 whole entry, looked up): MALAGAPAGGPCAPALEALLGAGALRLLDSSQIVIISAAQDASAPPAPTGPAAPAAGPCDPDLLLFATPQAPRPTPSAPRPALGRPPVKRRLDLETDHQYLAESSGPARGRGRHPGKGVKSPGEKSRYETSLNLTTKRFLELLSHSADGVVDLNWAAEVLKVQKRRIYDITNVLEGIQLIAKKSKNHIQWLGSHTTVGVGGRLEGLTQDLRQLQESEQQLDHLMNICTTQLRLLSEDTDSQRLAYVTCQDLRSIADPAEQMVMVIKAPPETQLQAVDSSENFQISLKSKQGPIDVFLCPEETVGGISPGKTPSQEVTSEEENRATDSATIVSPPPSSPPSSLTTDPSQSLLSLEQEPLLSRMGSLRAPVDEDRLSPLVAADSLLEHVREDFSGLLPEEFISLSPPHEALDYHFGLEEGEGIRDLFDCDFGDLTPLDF
How it was run: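 Endogenous E2F1 activity read through cis-promoter reporter units transfected into HepG2. After 24 h compound treatment, reporter mRNA measured by RT-PCR, HpaI digestion and capillary electrophoresis. Bidirectional fit versus DMSO.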

[10] = ATG_E_Box_CIS: Attagene CIS-FACTORIAL HepG2 Assay for human Enhancer Box (E-box) (AID 2282936); details: HepG2 E-box cis-reporter transcription, actives raise or lower the signal
How it was run: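 HepG2 cells transiently transfected with multiplexed cis-element reporter units, dosed 24 h; reporter mRNA quantified by RT-PCR, 6-FAM labelling, HpaI digestion and capillary electrophoresis. E-box (USF1) signal fitted bidirectionally vs DMSO.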

[11] = ATG_M_61_CIS: Attagene CIS-FACTORIAL HepG2 Assay for M61 Transcription Factor (Internal Marker) (AID 2282937); details: HepG2 Attagene CIS-FACTORIAL M61 internal marker reporter; actives raise or lower the signal
How it was run: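 Endogenous transcription factor activity in HepG2 is read through transiently transfected cis-element reporter units. After 24 h dosing, RNA undergoes reverse transcription, PCR and primer extension with 6-FAM before capillary electrophoresis; DMSO-referenced bidirectional fit.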

[12] = ATG_EGR_CIS: Attagene CIS-FACTORIAL HepG2 Assay for human Early Growth Response 1 (EGR1) (AID 2282938); details: HepG2 Attagene CIS-FACTORIAL EGR reporter mRNA; actives raise or lower the signal
How it was run: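 Activity is taken as induction or loss of reporter mRNA versus DMSO, fitted bidirectionally. Transcripts from cis-regulated reporter units in transiently transfected HepG2 were measured after 24 h by RT-PCR with capillary electrophoresis.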

[13] = ATG_M_19_CIS: Attagene CIS-FACTORIAL HepG2 Assay for M19 Transcription Factor (Internal Marker) (AID 2282939); details: HepG2 Attagene CIS-FACTORIAL M19 internal marker reporter; actives raise or lower the signal
How it was run: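 Internal marker readout, fitted in both directions against DMSO, from HepG2 cells carrying transfected cis-element reporter constructs; RT-PCR and capillary electrophoresis of reporter mRNA after 24 h exposure.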

[14] = ATG_AP_2_CIS: Attagene CIS-FACTORIAL HepG2 Assay for human Activator Protein 2 (AP-2) (AID 2282932); details: HepG2 AP-2 cis-reporter, Attagene transcription factor profiling; actives raise or lower the signal
How it was run: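 HepG2 cells transiently transfected with cis-element reporter units and exposed for 24 h. Reporter mRNA measured by RT-PCR, FAM labelling, HpaI digestion and capillary electrophoresis. Changes in either direction fitted relative to DMSO.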

Measured: AC50

N#Cc1ccc(Cl)cc1
not listed: [14]
inactive: all other assays above

CC(C)(c1ccccc1)c1cc(-n2nc3ccccc3n2)c(O)c(C(C)(C)c2ccccc2)c1
not listed: [6]
inactive: all other assays above

Cc1cc(C(C)(C)c2ccc(O)c(C)c2)ccc1O
active: [1] 21.8 µM | [3] 89.3 µM | [4] 12.1 µM | [5] 89 µM | [6] 83.9 µM | [8] 21.5 µM | [12] 32.4 µM
inactive: [2] | [7] | [9] | [10] | [11] | [13]

C=CC(Cl)CCl (stereo unspecified)
not listed: [14]
inactive: all other assays above

CCCSP(=S)(OCC)Oc1ccc(Cl)cc1Cl (stereo unspecified)
not listed: [6]
inactive: all other assays above

CCOC(=O)OC1=C(c2cc(C)ccc2C)C(=O)NC12CCC(OC)CC2 (stereo unspecified)
not listed: [7] | [10] | [14]
inactive: all other assays above

CCOP(=S)(OCC)SCS(=O)(=O)C(C)(C)C
active: [4] 29.2 µM
not listed: [14]
inactive: all other assays above

CCCCCCCCCCCCCCC(Br)C(=O)O (stereo unspecified)
inactive: [1] | [3] | [5] | [7] | [10]
active: [2] 179 µM | [4] 27.4 µM | [6] 173 µM | [8] 26.9 µM | [9] 108 µM | [11] 183 µM | [13] 183 µM

O=[N+]([O-])c1ccc(Nc2ccccc2)cc1
active: [7] 163 µM
not listed: [14]
inactive: all other assays above

ClCCCCl
not listed: [7] | [10] | [14]
inactive: all other assays above

Cc1ccc2nc3sc(=O)sc3nc2c1
active: [1] 6.6 µM | [2] 25 µM | [4] 22.4 µM | [7] 25 µM | [8] 6.63 µM
not listed: [14]
inactive: all other assays above

C[C@]12CC[C@@H](O)C[C@@H]1CC[C@@H]1[C@@H]2CC[C@]2(C)C(=O)CC[C@@H]12
not listed: [12] | [13] | [14]
inactive: all other assays above

CCCCC(CC)C(=O)Cl (stereo unspecified)
not listed: [14]
inactive: all other assays above

O=C(CCl)NCO
not listed: [7] | [9] | [12] | [14]
inactive: all other assays above

ClCCN1CCOCC1
not listed: [7] | [9]
inactive: all other assays above

CCCCS(=O)(=O)Cl
not listed: [14]
inactive: all other assays above

O=C(Cl)OCCOCCOC(=O)Cl
not listed: [6]
inactive: all other assays above

CCN(N=O)C(N)=O
not listed: [6]
inactive: all other assays above

COC(F)(C(F)(F)C(F)(F)F)C(F)(C(F)(F)F)C(F)(F)F (stereo unspecified)
not listed: [6]
inactive: all other assays above

Reference: PubChem BioAssay (EPA / NIEHS)
